Screening data from PubChem BioAssay.
ABHD5-PLIN5 inh = ABHD5-PLIN5 interaction inhibitors, primary screen, cell lysate, split luciferase complementation, luminescence. inhibition, % at 4 µM. Perilipin-5 (Homo sapiens) + 1-acylglycerol-3-phosphate O-acyltransferase ABHD5 (Homo …. Split G. princeps luciferase complementation, 4 h. 360,000 tested, 0.78% active;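 active means inhibition above the mean inhibition across every tested compound plus 3 SD, cut at about 22% in these data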;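 further: 0% = DMSO only wells and the 100% control is not disclosed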
Mdm2-MdmX inh = inhibitors of human Mdm2-MdmX association, primary screen, cell-based, luminescence, split luciferase, SaOS-2, uHTS. Protein Mdm4 (Homo sapiens) + E3 ubiquitin-protein ligase Mdm2 (Homo sapiens), …. SaOS-2 split-luciferase Mdm2/MdmX complementation. inhibition, % at 8 µM. 330,000 tested, 3% active;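 active means inhibition of at least 50% at 8 µM in the primary screen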
CF NFkB block = inhibitors of PAF-induced NF-kB signaling, primary screen, cell-based, GFP fluorescence, uHTS | KKLEB NF-kB-GFP reporter, GFP fluorescence overnight | 360,000 tested, 0.86% active | inhibition, % at 5 µM;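 active means at least 50% inhibition at 5 µM, scaled per plate between neutral and stimulator controls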;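 further: PAF is a Pseudomonas aeruginosa culture filtrate used as stimulus; plate controls were PAF-stimulated DMSO wells for no effect and unstimulated DMSO wells for full effect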
HIF-2a block = HIF-2a reporter inhibitors, primary screen, luminescence, 786-0 RCC cells | 786-0 RCC cells HIF-2a reporter, luciferase luminescence, overnight | inhibition, % at 18.8 µM | 360,000 tested, 0.72% active | AID 624352, 2012;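 active means inhibition of the luminescence signal of 40% or more relative to plate controls, in a single-dose primary screen at 18.75 µM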
Peg3 prom inh-1 = Peg3 promoter-driven luciferase inhibitors, primary screen, cell-based, HeLa, luciferase luminescence. HeLa PEG-Prom luciferase reporter, overnight. inhibition, % at 20 µM. 360,000 tested, 1.7% active;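 active means inhibition of at least 50% at 20 µM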
KKLEB cytotox = cytotoxicity in KKLEB CF airway cells, primary screen, cytotoxicity control for CF NF-kB inhibitor project, cell-based, uHTS, fluorescence assay plates | KKLEB CF airway cells viability, ATPlite luminescence, overnight; hits give low values; cells stimulated with P. aeruginosa culture filtrate | activity change (cytotoxicity), % at 5 µM | 360,000 tested, 0.36% active | AID 602141, 2011;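 active means corrected activity change at or below -50% at 5 µM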
Mdm2 MdmX conf = Mdm2-MdmX complex disruptors, retested hits, confirmation, luminescence, single concentration; Mdm2-MdmX binding, luminescent assay; shares compounds with Mdm2-MdmX inh; 10,000 tested, 55% active; AID 489028, 2010; inhibition, % at 8 µM; in the data active means inhibition above about 40%
FLuc counter = full-length luciferase signal inhibition, confirmation, counter-screen for Mdm2/MdmX interaction inhibitor project, cell-based, single concentration, SaOS-2; shares compounds with Mdm2-MdmX inh; 6,200 tested, 77% active; inhibition, % at 8 µM; SaOS-2 full-length luciferase counterscreen, luminescence;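 active means mean inhibition at 8 µM reaching about 37%, which flags the compound as non-specific, limit read from the data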;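 further: p53-null SaOS-2 cells with luciferase driven by a doxycycline-inducible promoter; compound on cells about two nights before reading with doxycycline added after day one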
Peg3 prom inh-2 = Peg3 promoter reporter inhibitors, retest, confirmation, cell-based, HeLa, luciferase reporter, single concentration | shares compounds with Peg3 prom inh-1 | HeLa PEG-Prom luciferase reporter, luminescence, overnight | inhibition, % at 20 µM | 1,300 tested, 84% active | AID 602417, 2012;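 active means at 20 µM dose, 40% or more inhibition averaged across four replicates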
Numbers without * were called inactive. The list is not random: actives were taken first. Their share in the collection is about 4.6%.

Screening O=C(CCSc1nc2ccccc2s1)N/N=C/c1c(O)ccc2ccccc12 returned ABHD5-PLIN5 inh -6, Mdm2-MdmX inh 82*, CF NFkB block 10, HIF-2a block 15, Peg3 prom inh-1 54*, KKLEB cytotox 1, Mdm2 MdmX conf 82*, FLuc counter 32 and Peg3 prom inh-2 59*.
Screening CCC(C)c1ccc(S(=O)(=O)N2CCN3CCCC3C2)cc1 (configuration not stated) returned ABHD5-PLIN5 inh 4, Mdm2-MdmX inh 16, CF NFkB block 8, HIF-2a block 3, Peg3 prom inh-1 18 and KKLEB cytotox -4.
`CC(C)(C)c1ccc(/C=C/C(=O)Nc2ccncc2)cc1` gave ABHD5-PLIN5 inh -8, Mdm2-MdmX inh 5, CF NFkB block 16, HIF-2a block -171, Peg3 prom inh-1 -176 and KKLEB cytotox 0.
CCN(CC)S(=O)(=O)c1cccc(C(=O)N/N=C(\C)c2ccc(O)cc2O)c1 was read as ABHD5-PLIN5 inh -2, Mdm2-MdmX inh 73*, CF NFkB block 22, HIF-2a block 13, Peg3 prom inh-1 52*, KKLEB cytotox -20, Mdm2 MdmX conf 57*, FLuc counter 106* and Peg3 prom inh-2 65*.
`Cc1ccc(-c2cn3nc(C)c(C)nc3n2)cc1` gave ABHD5-PLIN5 inh 2, Mdm2-MdmX inh 47, CF NFkB block -20, HIF-2a block 2, Peg3 prom inh-1 60*, KKLEB cytotox 3 and Peg3 prom inh-2 46*.
`NNC(=O)c1ccccc1CO` gave Mdm2-MdmX inh -17.
For O=S(=O)(Nc1cccc(S(=O)(=O)N2CCCC2)c1)c1cccs1 the results were ABHD5-PLIN5 inh -8, Mdm2-MdmX inh -6, CF NFkB block -23, HIF-2a block -4, Peg3 prom inh-1 12 and KKLEB cytotox 6.
`CSc1ccccc1NC(=O)COc1ccc(Cl)cc1Cl` gave ABHD5-PLIN5 inh 2, Mdm2-MdmX inh -20, CF NFkB block -1, HIF-2a block -186, Peg3 prom inh-1 -103 and KKLEB cytotox 2.
`CCCS(=O)(=O)NC(=O)C1(C)CCN(C(=O)c2oc3ccccc3c2C)C1` (configuration not stated) gave ABHD5-PLIN5 inh 1, CF NFkB block 7, HIF-2a block 18, Peg3 prom inh-1 9 and KKLEB cytotox 3.
CC(=O)c1ccc(OCC(=O)N(CCC2=CCCCC2)c2c(N)n(Cc3ccccc3)c(=O)[nH]c2=O)cc1 was read as ABHD5-PLIN5 inh -7, Mdm2-MdmX inh 7, CF NFkB block -17, HIF-2a block -1, Peg3 prom inh-1 33 and KKLEB cytotox -2.
